# Experimental data reported in PubChem BioAssay.
# The source made the active and inactive calls.
# Legend:
# [1] = test system: Plasmodium falciparum Sir2 (PF13_0152, Sir2A); assay: pfSir2 binders on small-molecule microarrays, primary screen, biochemical, small-molecule microarray, 635 nm fluorescence (AID 1098); settings: small-molecule microarray binding, fluorescence 635 nm; higher = more signal;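 further: score merges spot fluorescence intensity with its signal-to-noise ratio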
# [2] = small-molecule microarray binders of probe aDKK1, primary screen, biochemical, biotinylated probe, 635/667 nm fluorescence (AID 1099); settings: higher = more signal;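 further: score merges 667nm spot fluorescence with signal to noise across triplicate slides; reference of the scale not given here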
# [3] = small-molecule microarray binders of probe aCHRDL2, primary screen, biochemical, biotinylated probe, 635/667 nm fluorescence (AID 1100); settings: higher = more signal
# [4] = splicing luciferase reporter signal modulators, primary screen, spliceosome inhibition project, cell-based, HEK293, splice +/- reporter (AID 1101); settings: luminescence, 24 h, higher = more signal, called active from +8 up or from −8 down;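 further: HEK293 cells carrying a splicing-competent luciferase reporter gene; test concentration not given here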
# [5] = target: Fibroblast growth factor 10 (Homo sapiens) (UniProt O15520); assay: FGF10 binders on small-molecule microarrays, primary screen, biochemical, small-molecule microarray, 635 nm fluorescence (AID 1102); settings: FGF10 binding, fluorescence 635 nm, higher = more signal
# [6] = test system: glycogen synthase kinase-3 (GSK3A per assay name; protocol says GSK3B); assay: GSK3 binders on small-molecule microarrays, primary screen, biochemical, small-molecule microarray, 635 nm fluorescence, GSK3A (AID 1103); settings: small-molecule microarray binding, fluorescence 635 nm; higher = more signal; further: the record names both GSK3A and GSK3B
# [7] = target: Epidermal growth factor receptor (Homo sapiens) (UniProt P00533); assay: EGFR binders on small-molecule microarrays, primary screen, biochemical, small-molecule microarray, 635 nm fluorescence (AID 1104); settings: EGFR binding, higher = more signal;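 further: score merges 667 nm emission intensity with spot signal to noise over triplicate slides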
# [8] = target: Follistatin-related protein 3 (Homo sapiens) (UniProt O95633); assay: FSTL3 binders on small-molecule microarrays, primary screen, biochemical, small-molecule microarray, 635 nm fluorescence (AID 1105); settings: FSTL3 binding, higher = more signal;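 further: score merges emission near 667 nm and signal to noise per printed spot across three slides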
# [9] = target: Dickkopf-related protein 1 (Homo sapiens) (UniProt O94907); assay: DKK1 binders on small-molecule microarrays, primary screen, biochemical, small-molecule microarray, 635 nm fluorescence scan (AID 1106); settings: DKK1 binding, higher = more signal;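 further: score merges emission near 667 nm with signal to noise over three replicate slides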
# [10] = test system: Inhibin beta A chain (activin A); assay: INHBA (activin A) binders on microarrays, primary screen, biochemical, small-molecule microarray, 635 nm fluorescence scan (AID 1107); settings: small-molecule microarray binding, higher = more signal;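 further: mouse activin A protein probed at 4.33 µg/mL on printed slides; score merges bound-protein fluorescence near 667 nm with spot signal-to-noise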
# Sequence of Dickkopf-related protein 1 (Homo sapiens) (O94907 whole entry, looked up): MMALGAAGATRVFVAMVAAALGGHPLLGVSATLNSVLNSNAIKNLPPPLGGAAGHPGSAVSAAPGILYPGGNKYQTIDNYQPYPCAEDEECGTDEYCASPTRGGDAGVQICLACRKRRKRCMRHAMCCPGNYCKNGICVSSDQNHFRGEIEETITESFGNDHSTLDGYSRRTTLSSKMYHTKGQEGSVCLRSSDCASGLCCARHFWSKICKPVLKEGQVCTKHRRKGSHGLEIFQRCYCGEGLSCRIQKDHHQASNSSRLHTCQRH
# Sequence of Epidermal growth factor receptor (Homo sapiens) (P00533 whole entry, looked up): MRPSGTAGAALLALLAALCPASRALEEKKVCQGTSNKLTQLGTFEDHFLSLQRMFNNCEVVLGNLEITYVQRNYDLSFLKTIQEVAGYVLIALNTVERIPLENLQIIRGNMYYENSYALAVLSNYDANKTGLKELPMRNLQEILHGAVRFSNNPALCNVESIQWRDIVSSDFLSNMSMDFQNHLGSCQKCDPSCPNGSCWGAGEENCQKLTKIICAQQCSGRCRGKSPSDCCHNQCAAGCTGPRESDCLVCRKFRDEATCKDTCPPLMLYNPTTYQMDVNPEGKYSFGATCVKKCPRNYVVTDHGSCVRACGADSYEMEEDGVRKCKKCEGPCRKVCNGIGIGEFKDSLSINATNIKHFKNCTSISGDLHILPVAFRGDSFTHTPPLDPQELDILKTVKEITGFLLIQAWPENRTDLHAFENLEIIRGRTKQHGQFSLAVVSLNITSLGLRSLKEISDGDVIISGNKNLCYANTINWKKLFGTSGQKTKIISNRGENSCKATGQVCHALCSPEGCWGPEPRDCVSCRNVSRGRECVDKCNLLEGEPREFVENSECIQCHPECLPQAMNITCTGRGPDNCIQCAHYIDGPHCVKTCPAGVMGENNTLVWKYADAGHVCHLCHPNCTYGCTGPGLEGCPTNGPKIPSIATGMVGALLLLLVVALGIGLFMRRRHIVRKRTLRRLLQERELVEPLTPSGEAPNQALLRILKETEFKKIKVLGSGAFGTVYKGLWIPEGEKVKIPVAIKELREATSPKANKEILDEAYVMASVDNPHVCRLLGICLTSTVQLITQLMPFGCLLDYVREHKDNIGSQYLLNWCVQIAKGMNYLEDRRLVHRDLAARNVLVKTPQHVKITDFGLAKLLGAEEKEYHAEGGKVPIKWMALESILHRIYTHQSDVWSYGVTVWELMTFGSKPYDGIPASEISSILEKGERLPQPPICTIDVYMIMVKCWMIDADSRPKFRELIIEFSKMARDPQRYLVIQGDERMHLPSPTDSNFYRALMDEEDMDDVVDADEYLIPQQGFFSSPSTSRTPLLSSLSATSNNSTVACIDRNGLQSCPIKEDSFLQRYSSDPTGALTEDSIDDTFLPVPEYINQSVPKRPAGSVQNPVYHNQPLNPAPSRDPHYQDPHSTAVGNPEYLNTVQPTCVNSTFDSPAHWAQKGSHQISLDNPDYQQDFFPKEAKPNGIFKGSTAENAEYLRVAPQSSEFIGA
# Sequence of Fibroblast growth factor 10 (Homo sapiens) (O15520 whole entry, looked up): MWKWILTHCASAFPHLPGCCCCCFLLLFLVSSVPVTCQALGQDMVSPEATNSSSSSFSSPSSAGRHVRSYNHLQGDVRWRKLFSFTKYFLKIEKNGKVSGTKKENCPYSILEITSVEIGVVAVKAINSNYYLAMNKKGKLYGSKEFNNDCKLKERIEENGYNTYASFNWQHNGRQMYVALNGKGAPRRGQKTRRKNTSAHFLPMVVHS
# Sequence of Follistatin-related protein 3 (Homo sapiens) (O95633 whole entry, looked up): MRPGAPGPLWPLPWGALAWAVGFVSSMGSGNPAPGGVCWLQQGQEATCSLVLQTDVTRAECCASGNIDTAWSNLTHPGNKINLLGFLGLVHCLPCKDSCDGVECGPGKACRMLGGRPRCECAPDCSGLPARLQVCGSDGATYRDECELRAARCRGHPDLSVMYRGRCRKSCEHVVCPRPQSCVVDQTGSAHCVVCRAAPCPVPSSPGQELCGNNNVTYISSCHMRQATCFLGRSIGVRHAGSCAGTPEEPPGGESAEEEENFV
Structure (SMILES),composite z-score [1],composite z-score [2],composite z-score [3],z-score [4],composite z-score [5],composite z-score [6],composite z-score [7],composite z-score [8],composite z-score [9],composite z-score [10]
C[C@]1(C(=O)NCC(F)(F)F)c2ccccc2C(=O)N(Cc2cc(F)cc(C(F)(F)F)c2)[C@H]1c1ccc(CO)cc1,1.54,1.64,0.572,-0.633 (inactive),0.257,-0.12,0.0376,-0.66,-0.609,-0.461
CN(C)CCCC[C@@H]1NC(=O)[C@@H]2C[C@H](C(=O)NCCCCCN)[C@H](c3ccc(O)cc3)N2C1=O,0.016,0.442,0.916,-0.159 (inactive),-0.008,0.31,-0.912,-1.25,-0.722,-0.273
Cc1ccc(S[C@]2(C(=O)NCCN3CCOCC3)CC(=O)N(C3CCCCC3)[C@@H]2c2ccc(CO)cc2)cc1,1.35,-0.0443,0.781,0.114 (inactive),-0.103,0.606,-0.551,0.181,-0.55,0.602
COc1ccc([Si](C)(C)[C@@H]2[C@@H](CCO)O[C@]3(C(=O)N(Cc4cccc(N(C=O)c5ccccc5)c4)c4ccccc43)[C@H]2C)cc1,0.883,0.0396,0.541,-2.49 (inactive),-0.0644,0.364,-0.222,-0.0339,-0.0116,1.03
COc1ccc([Si](C)(C)[C@@H]2[C@@H](CCn3cc([C@H](O)c4ccccc4)nn3)O[C@]3(C(=O)N(C)c4ccccc43)[C@H]2C)cc1,0.839,-0.202,0.28,0.0848 (inactive),0.0782,0.11,0.0033,-0.291,0.0052,0.283
[N-]=[N+]=Nc1ccccc1[C@@H]1OC(c2ccc(OCCCO)cc2)=N[C@]1(CCS(=O)(=O)c1ccccc1)C(=O)O,1.25,0.541,0.54,-1.27 (inactive),1.11,1.29,0.452,1.44,0.227,1.31
O=C1OCC=C[C@H]2OC34C=CCN(c5ccc(Cl)cc5)C(=O)[C@H]3N(CCCO)C(=O)[C@@H]4[C@@H]12 (stereo not given in full),-0.0096,-0.477,0.673,-0.915 (inactive),-0.742,-1.19,-0.781,-0.551,-1.32,1.23
COc1ccc(C(O)C2C=CC3C(=O)N(c4ccccc4)C(=O)C3N2Nc2ccccc2)c2ccccc12 (stereo not given),1,0.927,0.947,0.66 (inactive),-0.0394,0.0564,-0.413,0.165,-0.611,1.19
COCCOC(=O)N1C(=O)[C@@]2(c3ccccc31)[C@H](c1ccc(O)cc1)N1[C@H](c3ccccc3)[C@H](c3ccccc3)OC(=O)[C@H]1[C@@H]2C(N)=O,0.394,-0.374,0.679,0.435 (inactive),-0.422,-1.11,-0.608,-0.821,-1.17,-0.249
Cc1ccc([C@H]2C(C(=O)O)=C[C@@H](C(C)C)N2S(=O)(=O)c2ccc(C)cc2)cc1,0.853,0.309,0.68,-0.349 (inactive),0.265,0.914,-0.206,-0.103,-0.329,0.479
COC(=O)C(CC#Cc1ccc2c(c1)[C@]1(C(=O)N2)[C@H](C(=O)N2CCCCCCC2)[C@H]2C(=O)O[C@H](c3ccccc3)[C@H](c3ccccc3)N2[C@@H]1c1ccccc1OCCO)C(=O)OC,2.14,3.1,1.75,0.13 (inactive),1.47,1.47,1.96,1.73,2.58,1.79
O=C1O[C@@H](c2ccccc2)[C@@H](c2ccccc2)N2[C@@H](c3ccc(O)cc3)[C@]3(C(=O)Nc4ccccc43)[C@@H](C(=O)NC[C@H](O)c3ccccc3)[C@H]12,0.851,-0.139,0.0547,0.576 (inactive),0.117,-1.28,0.249,0.244,0.259,-0.297
[N-]=[N+]=Nc1ccccc1[C@H]1OC(c2ccc(OCCCO)cc2)=N[C@@]1(CCS(=O)(=O)c1ccccc1)C(=O)N1CCOCC1,1.5,1.8,1.46,-0.829 (inactive),1.26,1.16,0.211,0.924,-0.169,0.891
CN1C(=O)C2C=CC(C(O)C(c3ccccc3)c3ccccc3)N(Nc3ccccc3)C2C1=O (stereo not given),0.929,0.724,0.883,0.559 (inactive),1.11,1.32,0.247,1.07,-0.138,0.596
